Holding throughout (assay): DAPPL (digital affinity profiling via proximity ligation, sequencing); 10 mM Tris-HCl pH 7.5, 50 mM NaCl, 1 mM DTT, 4% glycerol, room temperature, 30 min; GST-TFs on glutathione beads, 16-mer random dsDNA library, 0.1% formaldehyde crosslink after washing; high values mean tight binding
The target of one assay is T1, FLI1 (Homo sapiens, UniProt Q01543 1-452).
T1 sequence: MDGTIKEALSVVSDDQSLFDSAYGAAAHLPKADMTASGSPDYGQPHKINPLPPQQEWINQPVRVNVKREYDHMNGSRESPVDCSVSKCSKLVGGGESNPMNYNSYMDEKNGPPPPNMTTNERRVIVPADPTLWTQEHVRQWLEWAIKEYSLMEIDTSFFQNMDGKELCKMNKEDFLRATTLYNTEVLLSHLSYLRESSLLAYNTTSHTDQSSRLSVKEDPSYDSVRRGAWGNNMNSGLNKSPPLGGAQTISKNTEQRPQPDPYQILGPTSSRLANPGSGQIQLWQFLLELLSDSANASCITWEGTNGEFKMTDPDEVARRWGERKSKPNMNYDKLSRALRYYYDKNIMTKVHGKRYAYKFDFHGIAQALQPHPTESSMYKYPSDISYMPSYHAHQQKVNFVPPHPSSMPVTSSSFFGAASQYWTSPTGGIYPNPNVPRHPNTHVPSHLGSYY
Conditions: protein: recombinant; tags: N-terminal GST; dsDNA, one strand shown. The gist of the method:
(§1)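 Beads coated with glutathione captured GST-fused human transcription factors that had been expressed in yeast, and the factors were then given DNA barcodes and pooled with a tag-only sample. The pools were incubated with 200 nmole of a random double-stranded 16-mer DNA library in Tris/NaCl/DTT/glycerol buffer for 30 min at room temperature, washed, crosslinked with 0.1% formaldehyde and proximity-ligated with BsaI/T4 ligase at 37 °C for 1 h. PCR amplification and Illumina NextSeq500 sequencing came last. Binding signal is each hexamer's read frequency for a factor divided by its frequency for the tag-only sample.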

Another assay deals with T2, ELK1 (Homo sapiens, UniProt P19419 1-428).
T2 sequence: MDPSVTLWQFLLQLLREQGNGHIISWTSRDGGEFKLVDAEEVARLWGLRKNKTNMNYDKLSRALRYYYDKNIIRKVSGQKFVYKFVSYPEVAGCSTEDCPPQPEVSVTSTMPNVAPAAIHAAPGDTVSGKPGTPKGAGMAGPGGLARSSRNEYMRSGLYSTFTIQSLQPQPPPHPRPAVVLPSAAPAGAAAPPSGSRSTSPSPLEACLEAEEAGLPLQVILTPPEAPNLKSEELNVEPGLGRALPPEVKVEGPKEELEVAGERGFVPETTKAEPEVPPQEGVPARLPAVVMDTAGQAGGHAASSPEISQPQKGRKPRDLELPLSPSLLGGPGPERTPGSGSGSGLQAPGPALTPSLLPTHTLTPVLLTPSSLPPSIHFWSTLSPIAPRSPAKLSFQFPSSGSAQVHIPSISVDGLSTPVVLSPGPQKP
Conditions: protein: recombinant; tags: N-terminal GST; dsDNA, one strand shown. Put shortly: as §1

The target of the next assay is T3, GABPA (Homo sapiens, UniProt Q06546 1-454).
T3 sequence: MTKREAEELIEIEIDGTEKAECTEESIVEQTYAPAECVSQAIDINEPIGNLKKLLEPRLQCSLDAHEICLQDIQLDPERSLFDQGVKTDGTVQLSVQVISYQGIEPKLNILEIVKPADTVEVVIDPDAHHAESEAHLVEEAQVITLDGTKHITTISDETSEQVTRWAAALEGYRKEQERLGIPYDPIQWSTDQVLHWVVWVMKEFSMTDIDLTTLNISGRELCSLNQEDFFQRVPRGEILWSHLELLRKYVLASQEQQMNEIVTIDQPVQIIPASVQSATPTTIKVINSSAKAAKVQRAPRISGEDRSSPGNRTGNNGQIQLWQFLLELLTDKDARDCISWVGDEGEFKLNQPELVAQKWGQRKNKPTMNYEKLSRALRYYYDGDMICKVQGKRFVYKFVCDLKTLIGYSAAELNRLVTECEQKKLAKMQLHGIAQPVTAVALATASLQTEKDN
Conditions: protein: recombinant; tags: N-terminal GST; dsDNA, one strand shown. Put shortly: as §1

The next assay concerns the target T4, ERG (Homo sapiens, UniProt P11308 1-479).
T4 sequence: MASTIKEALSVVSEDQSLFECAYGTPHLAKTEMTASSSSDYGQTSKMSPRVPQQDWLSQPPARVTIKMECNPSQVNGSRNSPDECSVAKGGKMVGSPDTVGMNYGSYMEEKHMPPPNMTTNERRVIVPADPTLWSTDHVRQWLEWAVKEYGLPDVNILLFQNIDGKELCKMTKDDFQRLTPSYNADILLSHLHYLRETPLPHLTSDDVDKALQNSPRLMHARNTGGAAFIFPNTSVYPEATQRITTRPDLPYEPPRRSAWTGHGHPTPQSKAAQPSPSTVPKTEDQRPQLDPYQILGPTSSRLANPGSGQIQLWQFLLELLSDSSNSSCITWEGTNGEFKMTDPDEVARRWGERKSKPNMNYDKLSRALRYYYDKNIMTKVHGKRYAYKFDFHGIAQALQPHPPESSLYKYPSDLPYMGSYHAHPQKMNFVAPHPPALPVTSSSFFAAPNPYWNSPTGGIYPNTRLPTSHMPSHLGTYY
Conditions: protein: recombinant; tags: N-terminal GST; dsDNA, one strand shown. The gist of the method: as §1

The next assay addresses ELF1 (Homo sapiens, UniProt P32519 1-619). Conditions: protein: recombinant; tags: N-terminal GST; dsDNA, one strand shown. The gist of the method: as §1
The next assay concerns the target T5, EHF (Homo sapiens, UniProt Q9NZC4 1-300).
T5 sequence: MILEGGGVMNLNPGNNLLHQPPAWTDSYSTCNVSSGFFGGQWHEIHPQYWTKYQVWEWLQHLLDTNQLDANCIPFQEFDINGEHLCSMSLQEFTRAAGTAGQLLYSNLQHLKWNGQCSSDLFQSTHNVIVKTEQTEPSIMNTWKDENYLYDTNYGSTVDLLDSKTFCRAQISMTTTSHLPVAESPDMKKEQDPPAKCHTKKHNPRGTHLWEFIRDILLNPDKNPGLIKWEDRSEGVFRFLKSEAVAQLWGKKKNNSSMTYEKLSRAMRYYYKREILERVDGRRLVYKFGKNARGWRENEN
Conditions: protein: recombinant; tags: N-terminal GST; dsDNA, one strand shown. The gist of the method: as §1

For another assay, the target named is SPI1 (Homo sapiens, UniProt P17947 1-270). Conditions: protein: recombinant; tags: N-terminal GST; dsDNA, one strand shown. Put shortly:
as §1

The next assay concerns the target SPIB (Homo sapiens, UniProt Q01892 1-262). Conditions: protein: recombinant; tags: N-terminal GST; dsDNA, one strand shown. The gist of the method:
as §1

Another assay addresses T6, ELK3 (Homo sapiens, UniProt P41970 1-407).
T6 sequence: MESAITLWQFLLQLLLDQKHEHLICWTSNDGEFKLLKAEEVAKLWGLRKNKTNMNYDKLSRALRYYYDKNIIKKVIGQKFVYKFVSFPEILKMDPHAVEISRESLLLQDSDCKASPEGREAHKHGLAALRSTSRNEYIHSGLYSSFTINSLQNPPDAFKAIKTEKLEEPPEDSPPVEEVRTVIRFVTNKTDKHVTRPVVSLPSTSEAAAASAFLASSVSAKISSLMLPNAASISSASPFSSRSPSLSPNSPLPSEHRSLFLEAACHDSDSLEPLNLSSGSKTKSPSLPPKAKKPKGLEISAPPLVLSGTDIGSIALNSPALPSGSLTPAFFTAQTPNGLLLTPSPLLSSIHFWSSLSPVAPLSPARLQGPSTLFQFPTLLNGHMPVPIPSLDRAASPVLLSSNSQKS
Conditions: protein: recombinant; tags: N-terminal GST; dsDNA, one strand shown. Put shortly: as §1

In a further assay the target is T7, FEV (Homo sapiens, UniProt Q99581 1-238).
T7 sequence: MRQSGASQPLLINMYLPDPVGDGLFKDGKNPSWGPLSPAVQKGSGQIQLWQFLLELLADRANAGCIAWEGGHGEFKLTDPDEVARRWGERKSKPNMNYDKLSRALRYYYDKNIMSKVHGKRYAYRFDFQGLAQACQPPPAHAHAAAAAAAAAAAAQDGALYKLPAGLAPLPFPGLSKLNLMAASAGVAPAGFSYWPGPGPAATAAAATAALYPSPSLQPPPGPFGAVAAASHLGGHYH
Conditions: protein: recombinant; tags: N-terminal GST; dsDNA, one strand shown. Put shortly: as §1

For a further assay, the target named is ETV5 (Homo sapiens, UniProt P41161 1-510). Conditions: protein: recombinant; tags: N-terminal GST; dsDNA, one strand shown. The gist of the method: as §1
Sequence of ETV5 (P41161 whole entry): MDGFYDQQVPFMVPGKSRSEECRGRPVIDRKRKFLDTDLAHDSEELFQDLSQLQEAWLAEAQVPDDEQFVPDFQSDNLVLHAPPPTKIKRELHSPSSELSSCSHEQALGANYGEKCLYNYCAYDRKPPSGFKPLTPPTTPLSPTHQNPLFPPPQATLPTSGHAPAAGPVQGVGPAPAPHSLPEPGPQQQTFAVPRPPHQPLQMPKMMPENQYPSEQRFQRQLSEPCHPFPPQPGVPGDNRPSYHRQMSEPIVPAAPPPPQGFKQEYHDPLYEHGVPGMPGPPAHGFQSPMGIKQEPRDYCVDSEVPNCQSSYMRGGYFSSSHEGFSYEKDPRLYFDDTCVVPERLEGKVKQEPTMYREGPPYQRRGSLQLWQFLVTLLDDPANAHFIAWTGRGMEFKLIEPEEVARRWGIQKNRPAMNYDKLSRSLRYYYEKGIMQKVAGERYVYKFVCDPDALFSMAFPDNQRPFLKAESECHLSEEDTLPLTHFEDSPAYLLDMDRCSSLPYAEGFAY
The target of a further assay is HSF1 (Homo sapiens, UniProt Q00613 1-529). Conditions: protein: recombinant; tags: N-terminal GST; chain copies: 3; dsDNA, one strand shown. Put shortly: as §1
Sequence of HSF1 (Q00613 whole entry): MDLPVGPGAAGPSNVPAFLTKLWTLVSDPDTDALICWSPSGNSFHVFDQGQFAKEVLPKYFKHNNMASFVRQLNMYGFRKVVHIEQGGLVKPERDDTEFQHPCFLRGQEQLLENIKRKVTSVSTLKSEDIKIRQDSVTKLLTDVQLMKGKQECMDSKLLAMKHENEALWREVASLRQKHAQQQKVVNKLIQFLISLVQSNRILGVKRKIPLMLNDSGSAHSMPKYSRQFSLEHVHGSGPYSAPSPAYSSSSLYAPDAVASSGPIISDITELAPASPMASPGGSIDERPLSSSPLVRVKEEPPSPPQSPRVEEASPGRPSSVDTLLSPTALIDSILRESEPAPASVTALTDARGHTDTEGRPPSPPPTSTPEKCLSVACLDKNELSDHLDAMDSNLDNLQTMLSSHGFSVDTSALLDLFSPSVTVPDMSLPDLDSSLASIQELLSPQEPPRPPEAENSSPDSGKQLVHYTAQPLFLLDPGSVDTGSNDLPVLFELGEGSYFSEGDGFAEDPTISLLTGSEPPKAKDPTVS
The target of a further assay is T8, SPIC (Homo sapiens, UniProt Q8N5J4 1-248).
T8 sequence: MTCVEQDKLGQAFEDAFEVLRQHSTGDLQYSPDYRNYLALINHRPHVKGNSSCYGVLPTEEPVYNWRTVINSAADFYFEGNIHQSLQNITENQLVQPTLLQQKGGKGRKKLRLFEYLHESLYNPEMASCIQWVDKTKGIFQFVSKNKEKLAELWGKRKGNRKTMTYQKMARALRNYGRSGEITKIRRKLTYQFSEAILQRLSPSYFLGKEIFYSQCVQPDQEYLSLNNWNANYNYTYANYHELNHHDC
Conditions: protein: recombinant; tags: N-terminal GST; dsDNA, one strand shown. Put shortly:
as §1

A further assay deals with ELF4 (Homo sapiens, UniProt Q99607 1-663). Conditions: protein: recombinant; tags: N-terminal GST; dsDNA, one strand shown. Put shortly: as §1
Sequence of ELF4 (Q99607 whole entry): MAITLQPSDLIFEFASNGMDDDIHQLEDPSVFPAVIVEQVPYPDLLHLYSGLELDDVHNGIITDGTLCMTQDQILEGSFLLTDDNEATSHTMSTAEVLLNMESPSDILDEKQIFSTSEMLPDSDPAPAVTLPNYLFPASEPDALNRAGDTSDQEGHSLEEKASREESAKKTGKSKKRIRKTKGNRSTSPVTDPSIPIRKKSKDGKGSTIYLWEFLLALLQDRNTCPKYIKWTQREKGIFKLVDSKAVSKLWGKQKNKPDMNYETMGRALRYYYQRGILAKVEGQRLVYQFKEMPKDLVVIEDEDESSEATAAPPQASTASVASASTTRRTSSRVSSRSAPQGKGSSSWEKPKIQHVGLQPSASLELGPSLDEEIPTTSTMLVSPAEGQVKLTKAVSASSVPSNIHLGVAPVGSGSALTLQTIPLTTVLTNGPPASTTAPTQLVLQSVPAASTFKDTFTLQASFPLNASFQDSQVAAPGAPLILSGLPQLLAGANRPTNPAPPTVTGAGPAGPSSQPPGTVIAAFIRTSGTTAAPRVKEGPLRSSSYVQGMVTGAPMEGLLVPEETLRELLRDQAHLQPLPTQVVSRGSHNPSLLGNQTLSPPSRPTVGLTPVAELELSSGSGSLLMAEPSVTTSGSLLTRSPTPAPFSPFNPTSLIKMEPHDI
The target in another assay is T9, ETV2 (Homo sapiens, UniProt O00321 1-342).
T9 sequence: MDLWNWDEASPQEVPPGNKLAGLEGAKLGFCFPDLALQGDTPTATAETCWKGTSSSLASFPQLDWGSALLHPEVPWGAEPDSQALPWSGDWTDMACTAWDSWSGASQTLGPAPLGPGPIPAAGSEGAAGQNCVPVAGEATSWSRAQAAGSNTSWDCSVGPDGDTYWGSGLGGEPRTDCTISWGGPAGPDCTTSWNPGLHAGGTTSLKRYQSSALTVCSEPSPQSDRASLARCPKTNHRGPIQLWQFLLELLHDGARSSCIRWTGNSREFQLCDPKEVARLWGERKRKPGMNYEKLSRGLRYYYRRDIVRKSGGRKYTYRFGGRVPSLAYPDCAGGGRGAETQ
Conditions: protein: recombinant; tags: N-terminal GST; dsDNA, one strand shown. The gist of the method:
as §1

The next assay deals with T10, ELF3 (Homo sapiens, UniProt P78545 1-371).
T10 sequence: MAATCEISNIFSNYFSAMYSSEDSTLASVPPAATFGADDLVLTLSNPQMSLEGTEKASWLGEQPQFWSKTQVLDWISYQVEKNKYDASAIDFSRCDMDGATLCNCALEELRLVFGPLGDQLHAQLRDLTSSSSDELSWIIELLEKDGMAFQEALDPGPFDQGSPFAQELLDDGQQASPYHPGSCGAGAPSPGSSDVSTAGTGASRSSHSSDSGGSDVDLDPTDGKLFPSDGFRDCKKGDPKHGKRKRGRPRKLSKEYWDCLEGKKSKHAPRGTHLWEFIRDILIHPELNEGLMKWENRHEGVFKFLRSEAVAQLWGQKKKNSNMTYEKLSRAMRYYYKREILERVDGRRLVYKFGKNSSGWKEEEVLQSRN
Conditions: protein: recombinant; tags: N-terminal GST; dsDNA, one strand shown. The gist of the method: as §1

For a further assay, the target named is CRX (Homo sapiens, UniProt O43186 1-299). Conditions: protein: recombinant; tags: N-terminal GST; dsDNA, one strand shown. Put shortly: as §1
Sequence of CRX (O43186 whole entry): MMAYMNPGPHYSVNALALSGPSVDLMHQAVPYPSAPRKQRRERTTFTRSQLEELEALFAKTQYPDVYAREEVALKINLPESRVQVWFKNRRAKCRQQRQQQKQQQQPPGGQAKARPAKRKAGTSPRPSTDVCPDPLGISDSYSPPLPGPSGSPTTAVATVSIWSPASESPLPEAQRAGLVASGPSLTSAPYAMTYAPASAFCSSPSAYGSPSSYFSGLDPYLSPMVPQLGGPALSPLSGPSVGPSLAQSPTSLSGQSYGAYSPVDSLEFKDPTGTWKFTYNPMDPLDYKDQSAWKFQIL
Another assay addresses ETV1 (Homo sapiens, UniProt P50549 1-477). Conditions: protein: recombinant; tags: N-terminal GST; dsDNA, one strand shown. Put shortly: as §1

Sequence of ELF1 (P32519 whole entry): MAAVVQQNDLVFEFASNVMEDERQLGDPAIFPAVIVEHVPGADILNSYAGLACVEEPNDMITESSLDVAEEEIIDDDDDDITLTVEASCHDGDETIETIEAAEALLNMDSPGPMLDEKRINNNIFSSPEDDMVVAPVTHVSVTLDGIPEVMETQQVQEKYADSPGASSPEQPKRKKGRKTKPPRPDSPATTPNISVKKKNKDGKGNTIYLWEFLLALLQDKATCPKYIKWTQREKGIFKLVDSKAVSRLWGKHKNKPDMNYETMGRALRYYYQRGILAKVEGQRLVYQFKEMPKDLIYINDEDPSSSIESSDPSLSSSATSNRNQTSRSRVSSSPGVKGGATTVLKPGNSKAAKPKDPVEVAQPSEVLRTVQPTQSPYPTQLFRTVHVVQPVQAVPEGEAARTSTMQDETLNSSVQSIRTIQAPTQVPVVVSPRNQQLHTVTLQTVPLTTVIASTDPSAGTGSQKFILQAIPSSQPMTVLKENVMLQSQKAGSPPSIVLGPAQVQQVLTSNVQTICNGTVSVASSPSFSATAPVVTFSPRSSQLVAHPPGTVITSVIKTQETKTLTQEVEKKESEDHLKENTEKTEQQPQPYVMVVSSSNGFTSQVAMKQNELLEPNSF
Sequence of SPIB (Q01892 whole entry): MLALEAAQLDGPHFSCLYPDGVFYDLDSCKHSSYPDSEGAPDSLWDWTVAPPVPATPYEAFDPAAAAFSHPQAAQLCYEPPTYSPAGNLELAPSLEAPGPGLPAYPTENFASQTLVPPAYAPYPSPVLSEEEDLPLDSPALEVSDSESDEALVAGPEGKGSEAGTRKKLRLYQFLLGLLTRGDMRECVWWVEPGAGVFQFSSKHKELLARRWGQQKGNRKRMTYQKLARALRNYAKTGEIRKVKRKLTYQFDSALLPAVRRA
Sequence of ETV1 (P50549 whole entry): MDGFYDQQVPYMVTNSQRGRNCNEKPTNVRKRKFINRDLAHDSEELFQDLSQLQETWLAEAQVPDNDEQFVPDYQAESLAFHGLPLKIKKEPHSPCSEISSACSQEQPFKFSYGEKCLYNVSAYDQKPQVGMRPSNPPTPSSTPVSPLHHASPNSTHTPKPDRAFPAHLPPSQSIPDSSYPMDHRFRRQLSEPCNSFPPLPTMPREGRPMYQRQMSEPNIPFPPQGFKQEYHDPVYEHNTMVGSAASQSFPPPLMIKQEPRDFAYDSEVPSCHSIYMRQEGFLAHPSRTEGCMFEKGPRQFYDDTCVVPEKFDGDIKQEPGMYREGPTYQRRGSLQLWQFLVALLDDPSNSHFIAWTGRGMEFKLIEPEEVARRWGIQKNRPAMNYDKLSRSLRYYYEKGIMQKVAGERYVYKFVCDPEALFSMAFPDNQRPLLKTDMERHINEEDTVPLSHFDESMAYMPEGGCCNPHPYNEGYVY

Consider ACTTAG, for which the binding signal is 1.04 fold enrichment (6-mer frequency, TF over GST control) with FLI1; 1.06 fold enrichment (6-mer frequency, TF over GST control) in the assay with ELK1; 1.11 fold enrichment (6-mer frequency, TF over GST control) with GABPA; 1.09 fold enrichment (6-mer frequency, TF over GST control) with ERG; 1.05 fold enrichment (6-mer frequency, TF over GST control) in the assay with ELF1; 1.11 fold enrichment (6-mer frequency, TF over GST control) with EHF. Besides, the binding signal in the assay with SPI1 is 1.05 fold enrichment (6-mer frequency, TF over GST control); in the assay with SPIB it was 1.11 fold enrichment (6-mer frequency, TF over GST control); with ELK3, 1.17 fold enrichment (6-mer frequency, TF over GST control); with FEV, 1.03 fold enrichment (6-mer frequency, TF over GST control); in the assay with ETV5, 1.16 fold enrichment (6-mer frequency, TF over GST control); in the assay with HSF1 it was 1.27 fold enrichment (6-mer frequency, TF over GST control). The binding signal is 1.1 fold enrichment (6-mer frequency, TF over GST control) with SPIC; 1.03 fold enrichment (6-mer frequency, TF over GST control) with ELF4; 1.12 fold enrichment (6-mer frequency, TF over GST control) with ETV2; 1.2 fold enrichment (6-mer frequency, TF over GST control) in the assay with ELF3; 1.72 fold enrichment (6-mer frequency, TF over GST control) in the assay with CRX; 1.04 fold enrichment (6-mer frequency, TF over GST control) in the assay with ETV1.

The record behind these values is publication PMC7862700, “An all-to-all approach to the identification of sequence-specific readers for epigenetic DNA modifications on cytosine”.
